# Source: PubChem BioAssay AID652105 (National Center for Advancing Translational Sciences (NCATS), 2013)
# Among all 330,000 compounds or so, about 4,100 (1.2%) were called active. Not shown: some 2% with an inconclusive outcome. The list comes from a sample in which actives are over-represented; it also holds similar structures and randomly drawn compounds. A number with no mark means an inactive call. The calls were made as follows: active = max response of -50% or lower; inconclusive = between -30% and -50%; inactive = -30% or higher.
# Molecular target: Phosphatidylinositol 5-phosphate 4-kinase type-2 alpha (Homo sapiens) (UniProt P48426)
# Assay: qHTS for Inhibitors of phosphatidylinositol 5-phosphate 4-kinase (PI5P4K); also: value at the top dose of about 77 µM
# Settings: PI5P4Kalpha enzyme, ADP-Glo luminescence, 60 min; stronger effect = lower value
# Method in brief: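 ADP-Glo luminescence end-point after a 60 min room-temperature kinase reaction. PI5P4Kalpha and substrate in HEPES pH 7.4 buffer with EGTA, 0.1% CHAPS and 5% DMSO; ATP at 5 microM final.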
# % is scaled to controls: 0 for no effect and ±100 for the full control effect.
# Phosphatidylinositol 5-phosphate 4-kinase type-2 alpha (Homo sapiens), sequence (P48426 whole entry, looked up): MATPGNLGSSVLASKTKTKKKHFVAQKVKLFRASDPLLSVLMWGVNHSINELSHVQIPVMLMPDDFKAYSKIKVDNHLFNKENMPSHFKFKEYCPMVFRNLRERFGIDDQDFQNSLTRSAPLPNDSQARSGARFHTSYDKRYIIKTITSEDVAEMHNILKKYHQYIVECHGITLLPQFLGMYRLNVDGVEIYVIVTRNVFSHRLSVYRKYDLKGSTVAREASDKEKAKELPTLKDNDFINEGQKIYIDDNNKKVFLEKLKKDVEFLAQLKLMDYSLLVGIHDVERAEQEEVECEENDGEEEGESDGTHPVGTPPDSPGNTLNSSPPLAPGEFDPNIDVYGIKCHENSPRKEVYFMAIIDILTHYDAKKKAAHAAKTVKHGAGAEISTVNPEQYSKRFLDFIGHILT
row,Structure (SMILES),max response
1,CCCCCNC(=O)C(c1ccc(OC)cc1)n1c(=O)c(-c2ccccc2)nc2ccccc21 (centres undefined),8.24%
2,COc1ccc(CC(=O)N/N=C/c2cc([N+](=O)[O-])cc(Br)c2O)cc1,-27.2%
3,O=C(N/N=C/c1cc2c(cc1Br)OCO2)C1COc2ccccc2O1 (centres undefined),0.44%
4,COC(=O)[C@@]12C[C@@H](CC(=O)NCCCCc3ccccc3)C(=O)N(CCc3ccc(OC)c(OC)c3)C1=CCC(C)(C)C2,21.2%
5,Cc1ccc2nc(-c3ccco3)c(Cc3cccc(Cl)c3)n2c1,-20%
6,CC(C)CN1C(=O)CN(S(C)(=O)=O)CC1(C)C(=O)NCc1ccccc1 (centres undefined),-3.28%
7,Cc1ccc(/C=C/C(=O)Nc2ccc([N+](=O)[O-])c(NC(=O)/C=C/c3ccc(C)o3)c2)o1,-71.8% (active)
8,COc1ccc(CCNC(=O)CN(c2ccccc2)S(=O)(=O)c2ccccc2)cc1,-3.29%
9,O=c1[nH]n(-c2ccc([N+](=O)[O-])cc2)c(=O)c2ccccc12,-53.6% (active)
10,Cc1ccc(S(=O)(=O)Oc2ccc(/C=N/NC(=O)c3ccncc3)cc2)cc1,3.82%
11,CCC(=O)N1Cc2cc(C(=O)NCc3cccc(F)c3)nc(-c3cccc(C4=CCCC4)c3)c2[C@H]1CCO,-0.668%
12,CC1(OC(=O)C2CCCC2)C(=O)C=C2C=C(c3ccc(C#N)cc3)OC=C2C1=O (centres undefined),-76.4% (active)
13,CC1(C(=O)NCc2cccc3ccccc23)CCN1Cc1ccc(-c2ccccc2)o1 (centres undefined),25.6%
14,Cc1ccc(CNC(=O)c2cccc3c2C(=O)c2ccc(N4CCC(C)CC4)cc2S3(=O)=O)cc1,-1.75%
15,S=c1[nH]nc2c3c4c(sc3ncn12)CCCC4,-58.2% (active)
16,O=C(Cc1cccs1)Nc1nnc(SCc2ccc(F)cc2)s1,6.84%
17,CCOC(=O)[C@]12CCCC=C1N(CCC1=CCCCC1)C(=O)[C@H](CC(=O)N1CCSCC1)C2,-1.78%
18,CCOc1ccc(-n2c(O)c(/C=N/c3ccnn3Cc3ccncc3)c3ccccc3c2=O)cc1,1.64%
19,Cc1sc2nc(CSCC(=O)NC3CCCCC3)[nH]c(=O)c2c1C,-13.2%
20,CC(C)N=C1CCCC1C(=S)SSC(=S)C1CCCC1=NC(C)C (centres undefined),-54.3% (active)
21,C=C(C)C(=O)O[C@H]1C/C(C)=C\C(=O)/C=C(\C)[C@H](O)[C@@H]2OC(=O)C(=C)[C@@H]21,-56.7% (active)

row,Structure (SMILES),max response
1,Cn1c(=O)[nH]c(=O)c2c1[nH]c(=S)n2Cc1ccccc1,-85.5% (active)
2,COc1ccc(S(=O)(=O)N(C)C[C@H]2OCc3cnnn3CCCC(=O)N([C@H](C)CO)C[C@H]2C)cc1,3.6%
3,CCCNC(=O)C1(C)CCN1C(=O)Cc1ccc(-c2ccccc2)cc1 (centres undefined),-2.28%
4,O=c1[nH]c(/C=C/c2cccc(Br)c2)nc2ccccc12,-0.363%
5,CN(C)C(=O)c1cccc(-c2cnc3c(NC=O)cc(-c4ccc(F)cc4)cn23)c1,-50.2% (active)
6,O=C(CCc1ccccc1)Nc1nn[nH]n1,-6.47%
7,CC(=O)Nc1cccc(-c2ccnc3c2CC(C)(C(=O)NCc2ccccc2)O3)c1 (centres undefined),0.0166%
8,CC(C)c1ccc(CC(=O)N2CCC2(C)C(=O)NS(=O)(=O)c2ccc(C(C)(C)C)cc2)cc1 (centres undefined),3.85%
9,CC(=O)c1ccc(Nc2nc(C(N)c3ccccc3Cl)cs2)cc1 (centres undefined),1.57%
10,Cc1cccc(C)c1Cn1c(C)c(C(=O)NCc2cccc(Cl)c2)sc1=O,9.15%
11,CNc1cc(-c2c(OC)cccc2OC)ncn1,3.83%
12,Cc1ccc2c(CN3CCN(S(=O)(=O)c4ccccc4C(F)(F)F)CC3)cc(=O)oc2c1,-4.51%
13,Cc1nn(CC(=O)Nc2ccc(F)cc2)c(=O)c2ccccc12,-3.79%
14,CCn1cc(/C=C2/SC(=S)NC2=O)c(C)n1,-66.5% (active)
15,O=C(O)c1ccccc1N=N/C(=N/Nc1cc(S(=O)(=O)O)ccc1O)c1ccccc1,-101% (active)
16,CCN(CC)CCNC(=O)c1ccc(NC(=O)c2cc(-c3ccncc3)nc3ccccc23)cc1,-5.2%
17,CCOC(=O)[C@]12CCCC=C1N(CCC1=CCCCC1)C(=O)[C@H](CC(=O)NCCCCc1ccccc1)C2,0.467%
18,O=[N+]([O-])c1ccc(C=NN=Cc2ccc([N+](=O)[O-])cc2)cc1,-4.59%
19,COC(=O)[C@]12CCCCC=C1N(Cc1ccco1)C(=O)[C@H](CC(=O)NCCCCc1ccccc1)C2,0.498%
20,COCCCNC(=O)c1ccc(-c2c(C)noc2C)c2ccoc12,-2.64%
21,COc1ccc(S(=O)(=O)c2c[nH]c(=S)[nH]c2=O)cc1Cl,-71.5% (active)

row,Structure (SMILES),max response
1,COC(=O)[C@]12CCCCC=C1N(Cc1ccc(Cl)cc1Cl)C(=O)[C@H](CC(=O)NCc1cccc3ccccc13)C2,20.1%
2,O=C(N/N=C/c1cc(Cl)cc([N+](=O)[O-])c1O)C(O)(c1ccccc1)c1ccccc1,3.34%
3,C=CS(=O)c1sc(Cl)c(N2CCOCC2)c1[N+](=O)[O-] (centres undefined),-71.5% (active)
4,Cc1ccc(S(=O)(=O)/N=C2\C=C(NS(=O)(=O)c3ccc(C)cc3)C(=O)c3ccccc32)cc1,-25.4%
5,Cc1ccc(CSc2nc(-c3ccccc3)c(C#N)c(=O)[nH]2)cc1,-3.14%
6,Nc1c(N(Cc2ccco2)C(=O)c2cccc(F)c2)c(=O)[nH]c(=O)n1Cc1ccccc1,-14.9%
7,CC(C)N(Cc1nnc(-c2ccccc2Br)o1)C(=O)c1cc(Cl)nc2ccccc12,9.3%
8,COc1ccc(CNC(=O)c2ccc(-c3cccnc3)c3ccoc23)cc1OC,0.62%
9,CC1(C)OC(=O)C2=C(C[C@@H](C3CC3)O[C@H]2c2ccc(Cl)cc2)O1,8.12%
10,Nc1ncnc2c1ncn2[C@@H]1O[C@H](C(=O)NS(=O)(=O)c2c(Cl)nc3sccn23)[C@@H](O)[C@H]1O,-5.36%
11,CC(=O)N1C[C@@H](CO)[C@@H](N(C)C(=O)c2ccco2)C[C@H]1c1ccccc1,-3.57%
12,Cc1ccc(S(=O)(=O)N2CCN(CC(=O)N/N=C/c3cc([N+](=O)[O-])ccc3Cl)CC2)cc1,4.76%
13,CCCNC(=O)c1cc(C2CCCCN2S(=O)(=O)c2ccc(C#N)cc2)on1 (centres undefined),7.08%
14,CCN(CC)C(=O)CSC(Nc1cccc(F)c1)=C(C#N)C#N,-66.7% (active)
15,CCCNC(=O)C1(C)CCCN(C(=O)c2oc3ccccc3c2C)C1 (centres undefined),-7.4%
16,COc1cccc2sc(NNC(=O)c3nc4ccccc4s3)nc12,-61.5% (active)
17,Cc1ccc(-c2c(C)n([O-])c3c([n+]2=O)CCC3)cc1,0.293%
18,COc1cc2ccccc2cc1C(=O)Nc1ccc(N2CCOCC2)cc1,5.82%
19,CCC(=O)NC(=Nc1nc2ccccc2s1)NC(=O)CC,10.4%
20,Cn1c(SCC(=O)NC2CCCCC2)nnc1-c1cc2ccccc2o1,1.01%
21,O=C(Nc1ccc(S(=O)(=O)Nc2nccs2)cc1)c1cc(=O)[nH]c2ccccc12,-12.6%

row,Structure (SMILES),max response
1,C=CCN1C=C2C(=O)C(C)(OC(=O)CCc3ccccc3)C(=O)C=C2C=C1c1ccc(C#N)cc1 (centres undefined),-25.6%
2,OC(c1cc(Cl)cc(Cl)c1)c1ncc(-c2ccccc2C(F)(F)F)[nH]1 (centres undefined),14.3%
3,Cc1ccc(NC2(C#N)C(=O)Nc3ccccc32)cc1 (centres undefined),-2.41%
4,O=C(O)c1ccc2c(=O)n3c(nc2c1)/C(=C/c1ccc(Cl)c([N+](=O)[O-])c1)CC3,-16.4%
5,COC(=O)c1sc(NC(=O)COC(=O)C2CCC2)c(C(=O)OC)c1C,16.3%
6,COc1cccc(C(=O)Nc2nc3ccc(S(C)(=O)=O)cc3s2)c1,-58.6% (active)
7,COC(=O)c1c(C)c(C)nc(N)c1C#N,1.33%
8,O=C(NCC(=O)N1CCCC(C(F)(F)F)C1)c1ccccc1F (centres undefined),3.2%
9,C=CCc1cccc(/C=N/NC(=O)COc2ccc(-n3cnnn3)cc2)c1O,-0.249%
10,COc1cc2c(C(=O)O)c(C)n(C)c2c2ccccc12,-2.64%
11,CN1CCN(C(=O)c2ccc(-c3cc4nc(NCc5cccnc5)n(C)c(=O)c4s3)cc2)CC1,2.18%
12,CCCCNC(=O)C[C@@H]1C[C@@]2(C(=O)OCC)CCC=C2N(Cc2ccco2)C1=O,-0.539%
13,OC(c1ccc(F)cc1)c1ncc(-c2cccc(C(F)(F)F)c2)[nH]1 (centres undefined),16.6%
14,CCOc1cccc(/C=N/NC(=S)NCCN2CCOCC2)c1O,-0.183%
15,Nc1cccc(-c2cncc(N3CCN(Cc4ccccn4)CC3)n2)c1,-6.48%
16,O=C1C(Cl)=C(Oc2ccccc2)C(=O)c2ccccc21,-95.6% (active)
17,CC1(C(=O)NS(=O)(=O)Cc2cccc(Cl)c2)CCN1C(=O)Cc1ccccc1 (centres undefined),1.29%
18,CC(C)CCNC(=O)c1[nH]c(C(F)(F)F)nc1-c1ccccc1,-8.89%
19,Cc1cccc(C)c1-n1nnnc1C1(C)CCC(=O)N1CCOc1ccccc1 (centres undefined),6.34%
20,O=C(CCCN1C(=O)/C(=C/c2ccccc2)SC1=S)Nc1ccc(O)cc1,0.839%
21,N#CCC(=O)Nc1ccc(C(=O)OCC(=O)Nc2sc3c(c2C#N)CCCC3)cc1,-64.2% (active)
